This is one part of a sample in which hits are shown more often than they occur.
Cruzain noTriton: qHTS Assay for Promiscuous and Specific Inhibitors of Cruzain (without detergent); purified cruzain, Z-FR-AMC fluorescence, no detergent; Potency, µM, actives largely listed as inhibitors; 200,000 compounds, 2.3% hits; AID 1476, 2009; active = well fitted curve in the direction sought with a large enough effect; inconclusive = small, poorly fitted or top-dose-only effect, or another doubt; inactive = no such curve, though single readings can be large; an effect the other way counts as inactive or inconclusive; note: nearly all actives have a fitted effect of over 40% in size
Target sequence (P25779 123-467 limits assumed): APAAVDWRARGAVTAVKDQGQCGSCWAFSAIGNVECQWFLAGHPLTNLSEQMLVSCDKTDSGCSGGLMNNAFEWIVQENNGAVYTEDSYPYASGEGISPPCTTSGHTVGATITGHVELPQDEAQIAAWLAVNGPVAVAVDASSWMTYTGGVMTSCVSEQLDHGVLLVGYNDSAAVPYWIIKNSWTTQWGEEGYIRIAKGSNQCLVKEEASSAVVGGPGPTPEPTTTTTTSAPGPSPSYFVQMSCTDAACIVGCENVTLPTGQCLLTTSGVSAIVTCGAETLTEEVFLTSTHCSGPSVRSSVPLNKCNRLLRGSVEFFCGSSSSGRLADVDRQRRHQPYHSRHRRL
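Detergent-free condition (0.00005% Triton X-100) in acetate buffer pH 5.5 with DTT. 1.5 nM enzyme and compound were pre-mixed 15 min, then 2 uM Z-FR-AMC substrate added; reaction progress from fluorescence change between first and third reads (60 s).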
Cruzain inh Det: qHTS Assay for Promiscuous and Specific Inhibitors of Cruzain (with detergent) | Cruzipain (Trypanosoma cruzi), P25779 | AID 1478, 2009 | 200,000 compounds, 0.43% hits | purified cruzain, Z-FR-AMC fluorescence, 0.01% Triton | Potency, µM, usual class: inhibitors; active = well fitted curve in the direction sought with a large enough effect; inconclusive = small, poorly fitted or top-dose-only effect, or another doubt; inactive = no such curve, though single readings can be large; an effect the other way counts as inactive or inconclusive; note: nearly all actives have a fitted effect of over 40% in size
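Sodium acetate buffer (100 mM, pH 5.5) containing 5 mM DTT and 0.01% Triton X-100 hosted 1.5 nM cruzain and test compound for 15 min at room temperature. Cleavage of 2 uM Z-FR-AMC was then tracked by fluorescence.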
NS1 function inh: qHTS Assay for Inhibitors of Influenza NS1 Protein Function | AID 2326, 2010 | 270,000 compounds, 0.4% hits | Potency, µM (doses to about 46.1 µM); note: actives are rising curves; nearly all actives have a fitted effect of over 50% in size
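Growth recovery, yeast-based: influenza A NS1 expressed in S. cerevisiae causes slow growth, and suppressors are detected by OD600. The parent strain without NS1 is used as positive control.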
Flu NS1 inh: Assay for Inhibitors of Influenza NS1 Protein Function: Hit Validation; shares compounds with NS1 function inh; influenza NS1 function cell assay, 15-point titration; activity change, negative = inhibition, % at 32.9 µM; 1,400 tested, under 10 active
Hits are given with their value; . = inactive; ? = inconclusive; / = not tested or not shown. Unless noted, calls come from the whole dose curve.

SMILES | Cruzain noTriton | Cruzain inh Det | NS1 function inh | Flu NS1 inh
Cc1nn(C)c(C)c1CCC(=O)N1CCCC(N2CCN(c3ccc(F)cc3)CC2)C1 (configuration not stated) | / | / | ? | .
COc1ccc(-c2c3c(nc4sc5c(=O)[nH]c(C)nc5c24)CCC3)cc1 | . | . | . | /
N=Nc1c(O)n(CC(=O)Nc2ccccc2)c2ccccc12 | / | / | 2.51µM | .
COc1cc(/C=N/NC(=O)COc2ccccc2C)ccc1OC(=O)c1cccs1 | . | . | . | /
O=C(Nc1ccc2c(c1)Cc1ccccc1-2)c1cccnc1 | / | / | . | /
C[C@@]12CCC(O)C[C@H]1CCc1ccccc12 (some centres not stated) | . | . | / | /
COc1ccc(-c2coc3cc4oc(=O)cc(C)c4cc23)cc1F | . | . | . | /
C/C(=C\C[Si](C)(C)C)CC[C@H](O)C1=CCCCC1=O | ? | . | / | /
CCOc1ccc(C2C(C(=O)Nc3ccccc3)=C(C)Nc3nc(-c4ccccc4Cl)nn32)cc1OC (configuration not stated) | ? | . | / | /
COc1ccc(-c2cc(NCc3ccc(C)cc3)n3cnnc3n2)cc1 | . | . | / | /
Cc1cc2cc(CNC(=O)c3ccc(S(=O)(=O)N4CCCCC4)cc3)ccc2[nH]1 | ? | . | 11.2µM | .
Cc1ccc2cccc(NC(=S)NC(=O)c3ccnn3C)c2n1 | ? | . | 16µM | .
O=c1c(Cc2ccccc2)c(O)nc2n1CCCS2 | . | . | . | /
O=C(CN1C(=O)CSc2ccccc21)N1CCc2ccccc21 | . | . | ? | .
C[C@H](NC(=O)c1nc[nH]c1C(=O)N[C@@H](Cc1ccccc1)C(=O)OC(C)(C)C)C(=O)OCc1ccccc1 | / | / | 11.2µM | .
Cc1ccc(C)c(NC(=S)NC(NC(=O)N(C)C)C(Cl)(Cl)Cl)c1 (configuration not stated) | . | . | . | /
COC[C@H]1OC(=O)c2coc3c2[C@@]1(C)C1=C(C3=O)[C@H]2CCC(=O)[C@@]2(C)C[C@H]1OC(C)=O | . | . | / | /
COc1ccc(-n2c(Cc3cccn3C)nnc2SCC(=O)Nc2ccc(F)cc2)cc1 | . | . | ? | .
NCCC[C@@H](CC(=O)N[C@@H]1CCNC[C@H]1C(=O)N[C@H](CC(=O)N[C@@H](CCC(=O)O)CC(=O)O)Cc1c[nH]c2ccccc12)NC(=O)C[C@H](Cc1c[nH]c2ccccc12)NC(=O)[C@@H]1CNCC[C@H]1N | . | . | / | /
O=c1cc(O)nc2n1CCCS2 | . | . | 7.94µM | .
Cc1cc(C)cc(NC(=O)N2CCC(C(N)=O)(N3CCCCC3)CC2)c1 | . | . | / | /
Cc1ccccc1NC(=O)C1CCCN(S(=O)(=O)c2cnc[nH]2)C1 (configuration not stated) | . | . | 14µM | .
CCOc1ccccc1CNC(=O)c1ccc2nc(Cc3ccc(OC)cc3)oc2c1 | . | . | / | /
COc1ccc(C2CC(c3cccs3)=NN2c2ccc(C=O)cc2)cc1 (configuration not stated) | ? | . | 11µM | .
CCc1cccc(CC)c1NC(=O)COC(=O)c1cccc(S(=O)(=O)N2CCc3ccccc3C2)c1 | . | . | . | /
SMILES | Cruzain noTriton | Cruzain inh Det | NS1 function inh | Flu NS1 inh
O=C(COc1ccc(Cl)cc1Cl)NC(=S)N1CCCc2ccccc21 | ? | . | 10µM | ?
CCOC(=O)c1cc(-c2ccc(OC)cc2)n(CCC(=O)NCc2ccc(OC)cc2)c1C | . | . | / | /
CCCc1nn2c(=O)cc(COC(=O)c3ccccc3NC(=O)C3CCCCC3)nc2s1 | . | . | / | /
Brc1cc2c(cc1-c1nc3ccccc3s1)OCO2 | / | / | . | /
CC(=O)c1ccc(NC(=O)CSc2nc(C3CC3)nc3ccccc23)cc1 | / | / | . | /
COc1ccc2c(c1)c(C(C)=O)c(C)n2CCc1ccc(OC)c(OC)c1 | / | / | . | /
O=C(Nc1ccccc1Cl)[C@H](CSCc1ccccc1)N1Cc2ccccc2C1=O | . | . | / | /
CC(C)C1C(=O)Nc2ccc(S(=O)(=O)NCc3ccc(Cl)cc3)cc21 (configuration not stated) | . | . | / | /
O=C(O)CC1=C(O)C(=O)N(c2ccccc2)C1c1ccc(Br)cc1 (configuration not stated) | . | . | 7.9µM | .
O=C(Nc1cccc(-c2csc(Nc3ccccc3)n2)c1)c1ccccc1 | / | / | . | /
CCCCc1n[nH]c2c1/C(=N/O)CC(c1ccccc1)C2 (configuration not stated) | . | . | ? | .
O=C(CCCn1c(=O)c2ccccc2n(CC(=O)Nc2cccc(C(F)(F)F)c2)c1=O)NCc1ccc2c(c1)OCO2 | . | . | / | /
Cc1nnc(NC(=O)CSc2nc3ccccc3o2)s1 | . | . | . | /
COc1ccc(N2C(=O)CSC23C(=O)N(CC(=O)NCCc2ccccc2)c2ccccc23)cc1 (configuration not stated) | . | . | / | /
COc1ccc(-n2nc(C(=O)N(C)C)nc2-c2ccccc2)cc1 | / | / | ? | .
CC(C)C[C@H](NC(=O)c1nc[nH]c1C(=O)N[C@@H](CC(C)C)C(=O)OC(C)(C)C)C(=O)OCc1ccccc1 | / | / | . | /
Cc1cc(C(=O)O)cc(S(=O)(=O)Nc2ccccc2C(=O)NC(C)c2ccccc2)c1C (configuration not stated) | / | / | 7.94µM | .
O=C(NCc1ccc(Cl)cc1)c1cnc(N2CCOCC2)c2ccccc12 | . | . | / | /
CC(NC(=O)c1cc(-c2ccc(Cl)cc2)on1)c1ccccc1 (configuration not stated) | . | . | / | /
CCCC12CN3CC(CCC)(CN(C1)C3c1c[nH]c3ccccc13)C2=O (configuration not stated) | . | . | / | /
COc1ccc(Br)cc1CNC(=O)c1cnc2sc(N3CCC(C)CC3)nn2c1=O | . | . | / | /
COc1ccc(/C=N/NC(=O)c2cc(-c3ccc(C)cc3C)nc3ccccc23)cc1COC(C)=O | . | . | 10µM | .
Cc1ccc(-c2noc(C3CCCN(C(=O)c4ccccc4)C3)n2)o1 (configuration not stated) | . | . | . | /
CCOC(=O)C1CCN(S(=O)(=O)c2ccc3[nH]c4c(c3c2)CCCC4)CC1 | / | / | . | /
CCCS(=O)(=O)N1CCC(N2CCN(Cc3ccc(F)cc3)C(=O)C2=O)CC1 | . | . | / | /
SMILES | Cruzain noTriton | Cruzain inh Det | NS1 function inh | Flu NS1 inh
COc1ccc2c(c1)O[C@@H](c1cccc(C(F)(F)F)c1)[C@H](OC(=O)NS(=O)(=O)c1ccc(C)cc1)C2=O | . | . | / | /
CCc1nnc(NC(=O)c2ccc(COc3ccccc3)o2)s1 | ? | . | . | /
CCCc1cnc2c(c1SCc1cccc(F)c1)c(=O)n(C)c(=O)n2C | . | . | / | /
Cc1ncc(CSc2ccccc2N)c(CO)c1O | . | . | . | /
CSc1nnc([C@@H](N)Cc2ccccc2)o1 | . | . | . | /
NC(=O)c1c(NC(=O)c2nc(SCc3ccccc3F)ncc2Cl)sc2c1CCCC2 | . | . | / | /
CC(=O)c1cccc(NC(=O)C2CCN(S(=O)(=O)c3ccc(F)cc3)CC2)c1 | . | . | . | /
COc1ccc(-c2cc(-c3ccccc3)c(C#N)c(=S)[nH]2)cc1 | / | / | . | /
